Experimental data from ChEMBL document CHEMBL4513216, “Probing the Open Global Health Chemical Diversity Library for Multistage-Active Starting Points for Next-Generation Antimalarials” (ACS Infect Dis, 2020).
Hit rate of the full screen: of about 65,000 compounds, about 2,100 (3.2%) showed an effect of 50% or more. The median lay at about -52%. The full list was thinned out, with strong results kept by preference.

The compounds below were run on Plasmodium falciparum (assay: Screen against P. falciparum Asexual Blood Stage (ABS), at 5uM). Conditions: tested at 5 uM.
Assay type: functional, Dd2

SMILES	INHIBITION
c1cc(CN2CCOCC3(CCN(C4CCOCC4)C3)C2)ccn1 (stereo not drawn)	-38.5%
Cc1csc(C2CCCCN2C(=O)c2cc(C(C)C)[nH]n2)n1 (stereo not drawn)	76.4%
c1cncc(OC[C@]23COC[C@H]2CN(Cc2nccs2)C3)c1	-94.4%
Cn1cccc1C(CNC(=O)COc1ccc(Cl)cc1Cl)N1CCCC1 (stereo not drawn)	74.3%
Cc1ccc(N2C[C@@H]3CN(Cc4csc(C)n4)CCO[C@@H]3C2)nn1	-106%
COCCCNc1c(C#N)c2c(c3nncn13)CN(C)CC2	-104%
CCc1cnc(N)nc1NCCCn1cc(Cl)cn1	84.5%
CN(CCc1cccc2ccccc12)Cc1nc(N)nc(N(C)C)n1	92.2%
O=C(C1CCCC1)N1C[C@H]2CNC[C@H]2C1	-5.05%
O=C(COc1cccc(F)c1)N1C[C@@H](O)[C@H](N2CCCC2)C1	-133%
CCN(C)c1ncc2c(c1C(=O)O)CCN(C1CCOC1)C2 (stereo not drawn)	-4.54%
CN1CCN(S(=O)(=O)C2CC2)Cc2cccnc21	-77.8%
CCCOc1ccc(C2SCC(=O)Nc3c2c(=O)[nH]n3C(C)C)cc1 (stereo not drawn)	-95%
CN(C)c1nccc(N2CCO[C@H]3CN(Cc4ccsc4)C[C@H]32)n1	69.7%
Cn1cnc(S(=O)(=O)N2C[C@H]3CN(Cc4cccnc4)C[C@H]3C2)c1	-85.8%
Cc1nc(C2(NCC(=O)NC(=O)NCc3cccs3)CCCCC2)no1	-111%
Cc1cc(CN(C)C(=O)CN2CCCC2=O)no1	-32.3%
COc1ncccc1CN1C[C@@H]2COC[C@]2(COCC2CC2)C1	33.8%
COc1ccccc1CN1CCC(c2nn(CCN)c3nccnc23)C1 (stereo not drawn)	75.5%
CC(NCC1(N(C)C)CCOCC1)c1ccc(Cl)cc1 (stereo not drawn)	74.6%
CN(C)[C@@H]1CN(C(=O)Cc2ccsc2)[C@@H]2CCCO[C@H]12	32.7%
O=C(N1CCCC1)C1(Cc2ccc(-c3cccs3)cc2)CCNC1 (stereo not drawn)	84.5%
Cc1ccc(N2CCO[C@H]3CN(Cc4cnn(C)c4)C[C@H]32)nn1	7.68%

SMILES	INHIBITION
c1cnc(N2CCO[C@@H]3CN(Cc4ccoc4)C[C@@H]3C2)nc1	-30.5%
CC[C@H]1CN2CC[C@H]1C[C@@H]2CNC(=O)c1ccco1	-29.4%
Cn1cc(CN2CCCC(CCc3ccc(F)cc3F)C2)cn1 (stereo not drawn)	89.3%
Fc1cccc(N2CCCC3(C2)CN(c2ncccn2)CCO3)c1 (stereo not drawn)	70.6%
Cc1oncc1C(=O)N[C@@H]1CN(CC2CC2)C[C@@H]2CCCO[C@@H]21	-164%
NCC1[C@H]2CN(Cc3cccc(Cl)c3)C[C@@H]12 (stereo partly drawn)	83.8%
Cn1cc(CN2CCC3(CC2)C(=O)Nc2ccccc23)cn1	-74.2%
CC1(C)CC(N(Cc2ccccc2)Cc2ncc[nH]2)CC(C)(C)N1	70.3%
CC(C)(C)C(=O)N1C[C@H](c2ccsc2)[C@H]2CN(C3CCCC3)CC[C@H]21	72.6%
Cc1cc(-c2nn(C)c(Cl)c2CN2CCCCC(N)C2)no1 (stereo not drawn)	70.3%
CN(C)[C@@H]1CCN(c2ncc(F)cn2)[C@H]1Cc1ccccc1	89%
CC(C)Nc1nc2c(c(NC3CC3)n1)CCN(Cc1nccn1C)CC2	76.1%
c1ccc(CO[C@@H]2CO[C@@]3(CCN(Cc4ccccn4)C3)C2)nc1	-34.3%
Cc1nn(C)cc1C1=NS(=O)(=O)N(C)C(C(=O)Nc2ccc(Br)cc2)=C1	90%
N#Cc1cccc(S(=O)(=O)Nc2c(F)cccc2N2CCCC2)c1	74.1%
CC(C)N1CCc2c(CN(C)Cc3ccco3)cncc2C1	-16.1%
CCOCCN1C[C@H](C(=O)Nc2cccnc2)[C@@H]2CCO[C@@H]2C1	-9.46%
Cc1cc(C)n(CCCn2cncc2-c2ccc3c(c2)CC(C)N3C)n1 (stereo not drawn)	87.4%
O=C(C[C@@H]1COC[C@H]2CN(CC3CC3)C[C@@H]12)NCc1cccnc1	-75.7%
COC(=O)C(C)(C)NC(=O)c1cnc(Cc2ccc(F)cc2)s1	75.4%
Cc1ccc(NC(=O)NC(C)c2nc[nH]n2)cc1Cl (stereo not drawn)	-107%
CC1(C)CC(N(Cc2cccnc2)Cc2cccc(F)c2)CC(C)(C)N1	76.6%
COCCN1CC[C@H]2OCC[C@@H](C(=O)Nc3cccnc3)[C@@H]2C1	-67.2%

SMILES	INHIBITION
CC(C)N1CCOCC2(CN(Cc3ccccn3)CCO2)C1 (stereo not drawn)	-62.4%
NCCn1nc(C2CCN(Cc3ccccc3)C2)c2nccnc21 (stereo not drawn)	80.4%
O=C(CC1CC1)N[C@@H]1CN(Cc2cccnc2)C[C@@H]2CCCO[C@@H]21	-42.5%
COc1cccc(-c2nc(CNCCCn3cccn3)cs2)c1	76.3%
COc1cc2nc(NCc3ccc(C)nc3)nc(N)c2cc1OC	90.6%
CN(Cc1ccccn1)C1CCC[C@@H]2CN(CC3CC3)C[C@H]12 (stereo partly drawn)	69.5%
COc1ncccc1CN1CCC2(CC1)COCCN2C	-36%
Cc1cc(CNC2(c3ccccc3)CCCCC2)no1	44.9%
NC(=O)CN1CCCCC1c1ccc(-n2ccnc2)nc1 (stereo not drawn)	-59.6%
COc1ccc(F)cc1C(=O)C1CCCN(Cc2cnc(C)s2)C1 (stereo not drawn)	-29%
CCOc1c(Cl)cc(Cl)cc1CNCCCn1ccnc1	75.9%
CN(C)C(=O)C1OC2(CCNCC2)c2ccccc21 (stereo not drawn)	-73%
Cn1ccnc1CNC1CCCOc2c1ccc1ccccc21 (stereo not drawn)	77.2%
COCCN(CCOC)C(=O)c1cn(C(C)(C)C)c2ncccc12	-81.6%
O=C(C1CCCCC1)N1CC2(CCNCC2)C1	-23.1%
CN(C)[C@@H]1CN(Cc2cccnc2)C[C@H]1c1cn(C)c2ccccc12	71.9%
CC(C)N1CCC(Cn2cc(C(N)=O)cn2)CC1	-7.48%
c1ccc(C2CCN(c3ncnc4c3CCNC4)CC2)cc1	74.4%
O=C(N1CCCC1)N1C[C@@H]2CCNC[C@@H]21	-67.9%
O=C(c1scc2c1OCCO2)N1CCOC(CCc2ccccc2)C1 (stereo not drawn)	88.7%
CN1CCc2c(CNC(=O)c3nccn3C)cncc2C1	-77.8%
c1ccc(CO[C@@H]2CN(Cc3nccs3)[C@@H]3COC[C@@H]32)nc1	-84.8%
